Laboratory results published in ChEMBL document CHEMBL3988442, “University of Dundee, Small-Polar-MMV Screening Library” (2021).
Among all 48,000 compounds or so, about 13,000 (27%) showed an effect of 50% or more. The list shows a part of the results.

Tested on: Wolbachia pipientis
Assay: Anti-Wolbachia Cell-Based Screen
Type: functional
Set-up: scale not given: in the data most compounds retested in dose-response had high values
Conditions: 5 µM

SMILES	Percent Effect [%]
N#Cc1ccc(N2CCCN(CCCn3cncn3)CC2)cc1	-1.933
CC1CCN(CC(=O)NC(C#N)c2cnn(-c3ccccc3)c2)CC1 (centres undefined)	-3.926
CSCC(CCO)Nc1cccc(C(F)(F)F)n1 (centres undefined)	-4.466
O=C(NCCN1C(=O)CCC1=O)c1nc2ccccc2c(=O)[nH]1	1.599
O=S(=O)(c1cccc(Cl)c1)N1CCCC(Cn2cncn2)C1 (centres undefined)	-2.672
Cc1ccccc1CCNC(=O)N1CCCC(c2nncn2C)C1 (centres undefined)	7.468
CC(C)c1ccc(-n2cc(O)c(C(=O)N3CCC(C(N)=O)CC3)n2)cc1	-5.795
Cc1cc(NCc2ccc(N3CCNC(=O)C3)cc2)nc(C)n1	3.077
CC(C)OCCC1CCCCN1S(=O)(=O)c1cnn(C)c1 (centres undefined)	-6.246
CN(C)C[C@H]1O[C@H](Cc2cc(-c3ccccn3)on2)CC[C@@H]1O	-5.695
Cc1cc(SC(C)(C)C)ccc1NCC(=O)NC(N)=O	1.645
COCCNC(=O)N1CCC(NC(C)C)CC1	8.533
O=C(NCCNc1ncccn1)N1CCCC(C(F)(F)F)C1 (centres undefined)	-15.03
CN1CCOC(CN(C(=O)CC2CCCC2)c2nccs2)C1 (centres undefined)	-0.02384
Cc1nc(CN2CCC3(CC2)CC(c2cccnc2)C(=O)N3C)cs1.O=C(O)C(F)(F)F.O=C(O)C(F)(F)F (centres undefined)	114.5
COCC(O)CN1CCC(NC(=O)c2cccc(C)c2)CC1 (centres undefined)	-8.408
COC(=O)C1CN(Cc2ccc(-c3ccncc3)cc2F)C[C@@H](C)O1 (some centres undefined)	4.503
CNc1cc2c(nn1)CCN(C(=O)c1ccc(-n3cccn3)nc1)C2	108.2
CCc1nnc2n1CCN(C(=O)CN(C)Cc1ccccc1)C2	-3.292
COCCc1nc(CN2CC(C)(c3ccccc3)CCC2=O)no1 (centres undefined)	-5.62
Cc1oc(C(=O)O)cc1S(=O)(=O)Nc1cc(Br)ccc1Cl	106.9
Nc1ncnc2c1ncn2[C@H]1CCN(Cc2ccsc2)CC[C@@H]1O	125.5
O=C(CCNc1ncccn1)N1CCC(Nc2cccnn2)CC1	106.9
CCS(=O)(=O)c1ccc(N2CCC(NC(=O)CC3CCCC3)CC2)cc1	-9.103
CCc1nc(CN2CCCC(NCc3nnc(C4CC4)o3)C2)no1 (centres undefined)	5.014
CC(C)OCCC(=O)Nc1c(-c2ccc(F)cc2)ncn1C	6.912

SMILES	Percent Effect [%]
Cc1nc(CSCCC(=O)NCc2ccncc2)cs1	95.93
Nc1ccc(CC2COc3ccccc3C2)cn1 (centres undefined)	18.77
CCCc1nnc2sc(C3CCS(=O)(=O)CC3)nn12	102.2
CN(C)CCNc1ncccc1CNC(=O)Nc1cc(F)cc(F)c1	-8.67
NC(=O)[C@@H]1Cc2ccccc2CN1CCC(=O)N1CCOCC1	8.62
Cc1cccc(C(C)(C)CNC(=O)CN(C)S(=O)(=O)c2cccnc2)c1	4.775
COCC(=O)Nc1ccc([C@@H](O)[C@H]2COCC(=O)N2C)cc1	-3.081
Cc1ccc(-c2nc3c([nH]2)CCNC3C(=O)O)c2cccnc12 (centres undefined)	-6.719
O=C(c1cc(C2CC2)[nH]n1)N1CCCC(n2cncn2)C1 (centres undefined)	0.773
CN(C)S(=O)(=O)NCC1(c2ccccc2Br)CC1	-6.253
CCOCC1CN(S(C)(=O)=O)Cc2cnn(CC3CCOCC3)c21.O=C(O)C(F)(F)F (centres undefined)	-18.06
COC(=O)C(C)(C)NC(=O)C1CC(=O)N(CC(C)C)C1 (centres undefined)	100.8
N#CCCN(C(=O)CCc1cccnc1)c1ccc2c(c1)OCCO2	88.06
O=c1[nH]c(N2CCCCC2)nc2c1CCN(Cc1cccnc1)C2	95.47
CC(C)c1cc(C(=O)N2CCCC(n3cncn3)C2)n[nH]1 (centres undefined)	96.9
CC(C)NC(=O)CC(C)NCc1cc(Cl)ccc1F (centres undefined)	1.096
CN(Cc1ccco1)C[C@@H]1OC[C@H]2CN(Cc3nccs3)CC[C@H]21.O=C(O)C(F)(F)F.O=C(O)C(F)(F)F	3.908
CC(Cn1ccnc1)NCc1nncn1C1CCCCC1 (centres undefined)	-17.23
COc1cccc([C@@H]2N[C@H](c3nccs3)Cc3ccsc32)c1OC	146.2
CCCSCC(=O)N1C[C@H]2CC[C@@H]1CN(c1ncccn1)C2	28.59
Cc1ccccc1CC(C)(C)NC(=O)COc1cccc(C(N)=O)c1	8.164
CC1=Nc2c(c(=O)[nH]n2C2CCCC2)C(c2ccc(C(=O)O)cc2)S1 (centres undefined)	117.5
O=C(c1ccco1)N1CC[C@H]2[C@H]1CCN2S(=O)(=O)C1CC1	-8.248
COCCN(Cc1c(C)nn(C)c1C)C(=O)C1COc2ccccc2C1 (centres undefined)	-13.07
O=C(CS(=O)(=O)c1ccccn1)NC1CCCc2ccccc21 (centres undefined)	25.59
CC(C)N(C)Cc1cn2c(n1)CN(C(=O)Cc1ccsc1)CC2.O=C(O)C(F)(F)F	-0.9088

SMILES	Percent Effect [%]
CCc1nc(C)cn1C(=O)Nc1ccc(F)cc1	113
CCN(C(=O)CSc1ccc(C(F)(F)F)cn1)C1CC1	-14.79
Cc1ccc(C(=O)Nc2ccc(N3CCCC3)cn2)cc1C	-19.47
O=C(O)C(F)(F)F.O=C1[C@H]2CN(S(=O)(=O)C3CC3)C[C@H]2CN1Cc1cccnc1	124.6
Cc1nc(C)c(S(=O)(=O)NC(=O)c2cccs2)s1	102.2
Cc1ccc(C(=O)NCCCC2(C3OCCO3)CCOCC2)cc1C	-3.842
COc1cc2cc(C(=O)NC(C)C(=O)O)n(C)c2c(OC)c1OC (centres undefined)	0.3251
CC(C)(C)c1cnc(CN2CCCC2Cn2cccn2)o1 (centres undefined)	3.93
CCc1ncc2c(n1)CN(C(=O)CNC(=O)C(C)C)C2	-10.3
Cn1cc(CCCNC(=O)NC2CCN(CC(F)(F)F)C2=O)cn1 (centres undefined)	-5.145
CCC1CC(=O)NCc2nc3sc(C)cn3c21 (centres undefined)	11.81
Cc1cc(C)c2cc(CNC3CCCCC3)c3nn(C)c(=O)n3c2c1	108.3
CCN1CC(CN(C)Cc2nc(-c3ccc(C)o3)oc2C)CC1=O (centres undefined)	106.5
CN1CCN(C(=O)c2cccc(OCc3cscn3)c2)CC1	-0.311
O=C(CN1CCN(CCO)CC1)NCc1ccc(Cl)s1	-5.807
O=S1(=O)CCC(n2cc(CNc3ccccc3Br)cn2)C1 (centres undefined)	3.444
CCc1nc(Cn2nc(COC)oc2=O)cs1	8.463
CC(=O)N1CCN(Cc2ccco2)CC2(CC(=O)N(C)C2)C1.O=C(O)C(F)(F)F (centres undefined)	97.89
OCCCN1CCCC1c1nc(Cc2ccc(F)cc2)no1 (centres undefined)	-4.354
CCOC(=O)N1CCN(CC(=O)Nc2nnc(C)s2)CC1	-13.53
Cc1noc(C)c1CN1CCc2nn(C(C)C)c(=O)cc2C1	-7.391
CCCc1cc(=O)[nH]c2nnc(SCC(C)=O)n12	15.46
COCCN(C(=O)c1ccsc1)c1ccc(C#N)cc1	-12.97
COCC(=O)N1CCN(C(=O)C2(c3ccc(C)c(OC)c3)CC2)CC1	8.797
O=C1CCCN1Cc1nnc2n1CCCN(C(=O)c1ccco1)C2	122.9
CS(=O)(=O)N1CCC(C(=O)N2CCC(Cn3cccn3)CC2)CC1	-10.97

SMILES	Percent Effect [%]
N#CC1(NC(=O)CNCCn2cccn2)CCCCC1	0.8723
CCCn1cc(C(=O)NCCc2ccncc2)c(C)n1	-13.4
CC(C)N1CC(C(=O)NC(C)(C)CNC(=O)OC(C)(C)C)CC1=O (centres undefined)	16.31
O=C(NCc1cccs1)[C@H]1CO[C@H]2CCN(C3CCCC3)C[C@H]2C1.O=C(O)C(F)(F)F	106.7
CCC(C)NC(=O)c1cccc(CNC(=O)CC(F)(F)F)c1 (centres undefined)	4.521
OC1(Cn2ccc3ncccc32)CCN(Cc2cccnc2)CC1	93.84
c1ccc(Cc2noc(-c3ccc(NCC4CCCCO4)nc3)n2)cc1 (centres undefined)	127.1
N#Cc1cccc(OCC(=O)N(Cc2ccncc2)C2CC2)c1	-1.497
CC(C)N1CCn2c(COCC3CCOCC3)cnc2C1C.O=C(O)C(F)(F)F (centres undefined)	6.159
Cc1ccc(C)c(OCC(O)Cn2ncc3cnn(C)c(=O)c32)c1 (centres undefined)	-5.252
O=C1NCCCCC1Sc1ccc(F)c(F)c1 (centres undefined)	87.86
COc1ccc(OCc2nc(C(=O)NCCN3CCOCC3)co2)cc1	-20.12
Cc1ccc2oc(C(=O)N3CCC(C(=O)N4CCCC4)CC3)cc2n1	-8.823
CC(C)c1cc(CN(C)C(=O)CN2CCC(C(N)=O)CC2)no1	136.4
CCN1CCN(Cc2coc(-c3cccc(F)c3)n2)CC1	3.559
c1ccc(Cc2noc(CN3CCCCC3C3OCCO3)n2)cc1 (centres undefined)	-5.666
CSc1ccc(CNC(=O)C2CC(=O)N(C(C)(C)C)C2)cc1 (centres undefined)	13.09
CN(C)C(=O)N1Cc2nnn(C)c2C(COCC2CC2)C1 (centres undefined)	7.957
CCn1c(CN2CCCC(Cn3cncn3)C2)nc2c(F)cccc21 (centres undefined)	-3.133
CSc1nsc(NC(=O)c2cc(C3CC3)nn2C)n1	105.4
CNc1cc(C2CN(Cc3cccnc3NC)CCO2)nc(C)n1 (centres undefined)	96.43
CCc1cc(-c2ccnc3c2ccn3C)nc(N2CCOCC2)n1	67.54
CC/C(C)=C/CCN1CCN(C)C2(CCNC(=O)CC2)C1 (centres undefined)	-7.249
CC(C)c1nc(N2CCC(N3CCSCC3)CC2)c2cnn(C)c2n1	102.9
COc1cc(NC(=O)Cn2ccc3sc(C)cc3c2=O)cc(OC)c1	-10.49
COCCN1CCN(c2ncnc3nc(C)cc(C)c23)CC1	-19.86
